The full data set covers some 8,800 targets. This sample favours those with a hit. About 0.5% of all pairs of compound and target were hits. A number with no mark means an inactive call.

Common to all, as to test: log2 fold change, soluble protein after heating vs DMSO (PISA); higher = thermal stabilisation; K562 lysate, 10 uM; active = over 0.2 and 3.5 SD of the protein, either way, in both replicates (recomputed)
Compound in experiment [1]: NCC(=O)Nc1ccc(-n2nc(C(F)(F)F)cc2-c2ccc3c(ccc4ccccc43)c2)cc1
Summed up: (§1)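 Log-two fold change in thermal stability relative to solvent controls is reported from duplicates. For each sample, crude K562 extract from dounce-homogenised pellets in PBS pH 7.4 with 1 mM MgCl2, at 1 mg/mL protein, was treated with 10 μM compound for 30 min. Aliquots heated for 3 min across 48°C-58°C were pooled, brought to 0.5% NP-40 at 4°C and cleared at 21,000xg for 90 min. The supernatant was quantified by TMTpro 16plex LC-MS/MS with channel sums equalised.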

Compound in experiment [2]: O=C(CCCCCCC(=O)Nc1ccccc1)NO [vorinostat]
The procedure, abridged:
as §1

Compound in experiment [3]: O=C(O)c1ccc2c(c1)nc(Nc1cccc(Cl)c1)c1ccncc12 [silmitasertib]
The procedure, abridged:
as §1

Compound in experiment [4]: O=C1NC(=O)C(c2cnc3ccccn23)=C1c1cn2c3c(cc(F)cc13)CN(C(=O)N1CCCCC1)CC2
Summed up: as §1

Compound in experiment [5]: c1cn2cc(-c3ccc4cn[nH]c4c3)nc(Nc3ccc(N4CCOCC4)cc3)c2n1 [entospletinib]
Summed up:
as §1

UniProt Q8N1F7, sequence (Q8N1F7 whole entry, looked up): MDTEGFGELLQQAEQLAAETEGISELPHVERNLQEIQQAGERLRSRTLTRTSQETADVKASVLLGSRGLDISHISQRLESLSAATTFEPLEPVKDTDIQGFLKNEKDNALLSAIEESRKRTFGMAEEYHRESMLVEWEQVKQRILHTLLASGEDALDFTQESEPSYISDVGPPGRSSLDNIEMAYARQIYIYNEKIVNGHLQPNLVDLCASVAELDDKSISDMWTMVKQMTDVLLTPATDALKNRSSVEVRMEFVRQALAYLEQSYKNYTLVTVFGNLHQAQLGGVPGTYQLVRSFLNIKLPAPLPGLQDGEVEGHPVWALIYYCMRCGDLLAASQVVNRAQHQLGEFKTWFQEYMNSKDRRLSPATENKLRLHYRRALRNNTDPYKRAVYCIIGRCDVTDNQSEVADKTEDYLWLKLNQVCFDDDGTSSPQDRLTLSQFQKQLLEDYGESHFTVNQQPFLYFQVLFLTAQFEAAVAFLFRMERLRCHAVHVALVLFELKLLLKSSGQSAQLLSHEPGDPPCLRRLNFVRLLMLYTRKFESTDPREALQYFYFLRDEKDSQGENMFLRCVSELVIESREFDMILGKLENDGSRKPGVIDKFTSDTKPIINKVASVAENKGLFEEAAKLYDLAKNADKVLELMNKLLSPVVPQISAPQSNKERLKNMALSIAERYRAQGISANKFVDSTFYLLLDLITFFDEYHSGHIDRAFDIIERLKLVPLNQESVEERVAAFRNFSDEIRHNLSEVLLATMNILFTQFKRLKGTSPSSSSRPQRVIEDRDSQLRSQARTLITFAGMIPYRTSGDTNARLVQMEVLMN
UniProt O60313, sequence (O60313 whole entry, looked up): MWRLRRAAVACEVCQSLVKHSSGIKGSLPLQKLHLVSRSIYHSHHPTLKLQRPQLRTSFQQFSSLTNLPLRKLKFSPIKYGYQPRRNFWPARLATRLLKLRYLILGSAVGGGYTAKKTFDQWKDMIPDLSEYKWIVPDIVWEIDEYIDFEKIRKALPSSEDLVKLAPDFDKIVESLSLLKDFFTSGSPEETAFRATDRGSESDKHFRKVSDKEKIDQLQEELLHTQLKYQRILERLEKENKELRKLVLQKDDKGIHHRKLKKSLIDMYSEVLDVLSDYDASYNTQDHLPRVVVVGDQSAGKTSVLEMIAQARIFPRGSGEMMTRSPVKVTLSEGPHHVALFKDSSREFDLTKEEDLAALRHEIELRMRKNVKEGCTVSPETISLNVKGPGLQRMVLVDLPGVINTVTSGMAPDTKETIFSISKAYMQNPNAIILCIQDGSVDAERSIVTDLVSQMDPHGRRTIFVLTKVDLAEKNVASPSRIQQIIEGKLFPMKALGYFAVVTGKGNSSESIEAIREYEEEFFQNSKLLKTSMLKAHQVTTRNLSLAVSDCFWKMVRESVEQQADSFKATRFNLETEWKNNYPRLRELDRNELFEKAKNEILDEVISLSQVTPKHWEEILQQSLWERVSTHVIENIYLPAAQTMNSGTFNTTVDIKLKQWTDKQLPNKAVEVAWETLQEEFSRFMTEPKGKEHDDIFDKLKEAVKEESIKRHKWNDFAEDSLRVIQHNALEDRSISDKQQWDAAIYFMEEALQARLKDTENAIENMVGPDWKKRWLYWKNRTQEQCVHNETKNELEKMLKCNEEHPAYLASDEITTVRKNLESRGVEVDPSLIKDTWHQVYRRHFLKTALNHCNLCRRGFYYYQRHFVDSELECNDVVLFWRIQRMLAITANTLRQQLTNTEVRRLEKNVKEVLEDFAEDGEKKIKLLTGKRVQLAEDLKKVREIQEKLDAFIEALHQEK
UniProt Q9NX02, sequence (Q9NX02 whole entry, looked up): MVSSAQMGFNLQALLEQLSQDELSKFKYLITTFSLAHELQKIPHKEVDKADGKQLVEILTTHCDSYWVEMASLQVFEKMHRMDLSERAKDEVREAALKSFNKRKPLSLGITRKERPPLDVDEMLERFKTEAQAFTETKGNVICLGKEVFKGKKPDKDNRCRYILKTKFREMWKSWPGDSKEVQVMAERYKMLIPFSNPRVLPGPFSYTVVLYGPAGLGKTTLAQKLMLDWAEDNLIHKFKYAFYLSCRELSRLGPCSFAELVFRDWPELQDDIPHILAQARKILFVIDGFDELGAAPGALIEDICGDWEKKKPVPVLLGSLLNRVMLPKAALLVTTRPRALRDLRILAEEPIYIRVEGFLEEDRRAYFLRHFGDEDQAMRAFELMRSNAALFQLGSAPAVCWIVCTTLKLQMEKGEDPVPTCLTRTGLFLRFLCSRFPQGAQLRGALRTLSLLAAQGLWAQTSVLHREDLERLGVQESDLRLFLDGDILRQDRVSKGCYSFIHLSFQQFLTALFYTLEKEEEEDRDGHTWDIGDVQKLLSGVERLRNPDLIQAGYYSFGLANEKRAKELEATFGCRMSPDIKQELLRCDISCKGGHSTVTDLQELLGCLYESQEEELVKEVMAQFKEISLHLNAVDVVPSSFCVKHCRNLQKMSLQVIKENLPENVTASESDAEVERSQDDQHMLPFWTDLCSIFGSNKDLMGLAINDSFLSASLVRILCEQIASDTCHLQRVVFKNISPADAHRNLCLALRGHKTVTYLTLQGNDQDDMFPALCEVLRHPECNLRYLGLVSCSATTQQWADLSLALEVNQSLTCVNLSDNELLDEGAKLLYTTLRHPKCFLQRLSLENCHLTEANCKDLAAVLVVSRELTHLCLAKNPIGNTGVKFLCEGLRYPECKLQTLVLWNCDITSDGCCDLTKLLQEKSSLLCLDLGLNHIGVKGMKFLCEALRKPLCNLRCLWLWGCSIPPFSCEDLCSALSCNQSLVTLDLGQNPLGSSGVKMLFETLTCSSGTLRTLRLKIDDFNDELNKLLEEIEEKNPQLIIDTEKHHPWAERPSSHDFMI
UniProt P24468, sequence (P24468 whole entry, looked up): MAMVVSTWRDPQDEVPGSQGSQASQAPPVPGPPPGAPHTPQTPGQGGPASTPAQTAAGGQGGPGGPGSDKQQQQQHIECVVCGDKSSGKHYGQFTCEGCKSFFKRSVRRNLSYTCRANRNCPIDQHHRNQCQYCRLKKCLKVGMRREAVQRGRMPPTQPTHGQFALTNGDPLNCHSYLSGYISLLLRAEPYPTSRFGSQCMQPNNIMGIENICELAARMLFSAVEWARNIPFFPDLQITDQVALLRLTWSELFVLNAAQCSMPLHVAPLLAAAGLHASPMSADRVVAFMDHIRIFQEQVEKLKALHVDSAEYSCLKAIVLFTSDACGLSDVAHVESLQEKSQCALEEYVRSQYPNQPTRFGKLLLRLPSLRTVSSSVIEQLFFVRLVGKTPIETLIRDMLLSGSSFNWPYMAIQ
UniProt Q8TD19, sequence (Q8TD19 whole entry, looked up): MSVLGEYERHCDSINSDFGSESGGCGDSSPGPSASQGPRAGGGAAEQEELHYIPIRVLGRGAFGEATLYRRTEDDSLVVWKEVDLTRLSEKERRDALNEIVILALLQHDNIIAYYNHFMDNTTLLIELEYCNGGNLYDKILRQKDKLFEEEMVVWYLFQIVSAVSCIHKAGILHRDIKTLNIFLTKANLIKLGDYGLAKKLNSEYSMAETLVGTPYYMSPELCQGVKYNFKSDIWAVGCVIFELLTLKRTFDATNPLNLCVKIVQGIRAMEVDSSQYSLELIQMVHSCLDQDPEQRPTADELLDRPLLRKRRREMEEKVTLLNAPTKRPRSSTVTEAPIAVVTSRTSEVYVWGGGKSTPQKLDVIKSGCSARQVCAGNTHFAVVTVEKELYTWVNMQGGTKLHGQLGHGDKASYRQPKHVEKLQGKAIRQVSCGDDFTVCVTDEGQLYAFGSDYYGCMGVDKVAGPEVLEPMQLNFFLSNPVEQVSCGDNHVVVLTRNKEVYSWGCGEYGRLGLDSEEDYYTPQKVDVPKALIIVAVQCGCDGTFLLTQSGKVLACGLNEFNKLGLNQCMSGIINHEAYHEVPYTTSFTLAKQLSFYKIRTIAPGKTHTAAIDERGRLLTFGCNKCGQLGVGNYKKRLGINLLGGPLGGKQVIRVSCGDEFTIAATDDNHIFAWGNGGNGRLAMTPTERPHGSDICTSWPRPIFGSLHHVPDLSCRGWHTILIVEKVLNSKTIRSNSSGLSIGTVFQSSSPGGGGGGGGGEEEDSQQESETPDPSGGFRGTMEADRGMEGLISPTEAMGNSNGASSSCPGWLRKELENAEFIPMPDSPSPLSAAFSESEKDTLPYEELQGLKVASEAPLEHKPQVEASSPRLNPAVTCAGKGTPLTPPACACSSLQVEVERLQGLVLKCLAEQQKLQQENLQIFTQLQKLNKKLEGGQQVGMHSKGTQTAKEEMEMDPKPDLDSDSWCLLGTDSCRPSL
UniProt Q8IVI9, sequence (Q8IVI9 whole entry, looked up): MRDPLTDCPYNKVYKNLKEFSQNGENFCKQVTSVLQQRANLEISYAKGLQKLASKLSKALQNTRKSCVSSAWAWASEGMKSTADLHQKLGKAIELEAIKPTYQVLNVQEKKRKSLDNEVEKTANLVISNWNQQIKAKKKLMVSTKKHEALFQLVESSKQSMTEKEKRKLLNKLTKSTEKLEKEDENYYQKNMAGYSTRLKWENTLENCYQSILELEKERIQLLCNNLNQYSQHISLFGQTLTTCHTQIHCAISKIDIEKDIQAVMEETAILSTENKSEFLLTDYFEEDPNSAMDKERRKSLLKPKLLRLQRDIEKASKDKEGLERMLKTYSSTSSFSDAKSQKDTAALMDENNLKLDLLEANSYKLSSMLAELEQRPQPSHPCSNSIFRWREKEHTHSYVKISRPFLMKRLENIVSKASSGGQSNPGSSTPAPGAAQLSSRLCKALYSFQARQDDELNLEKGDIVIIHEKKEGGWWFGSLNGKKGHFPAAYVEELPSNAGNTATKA
UniProt Q9BV86, sequence (Q9BV86 whole entry, looked up): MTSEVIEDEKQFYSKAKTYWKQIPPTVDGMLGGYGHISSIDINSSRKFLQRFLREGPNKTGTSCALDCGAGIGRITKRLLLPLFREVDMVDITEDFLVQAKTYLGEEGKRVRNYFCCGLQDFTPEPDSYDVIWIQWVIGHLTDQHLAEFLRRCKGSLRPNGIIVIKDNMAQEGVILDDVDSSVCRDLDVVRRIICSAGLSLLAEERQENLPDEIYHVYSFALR

For NSL1 (UniProt Q96IY1), the log2 fold change in experiment [1] was -0.012; in experiment [2], -0.528 (active); in experiment [3] it was -0.022; in experiment [4], -0.005; in experiment [5] it was 0.03.
Taken in the same sequence, the figures for NUDT4 isoform 2 (UniProt Q9NZJ9) were 0.057, -0.336 (active), -0.034, 0.018 and -0.023.
The corresponding values for PARG (UniProt Q86W56) are 0.006, -0.363 (active), -0.035, 0.018 and 0.006.
Take NEK9 (UniProt Q8TD19): the log2 fold change in experiment [1] was -0.03; in experiment [2] it was -0.45 (active); in experiment [3] it was 0.052; in experiment [4] it was -0.013; in experiment [5], 0.013.
Taken in the same sequence, the figures for OAT (UniProt P04181) were 0.053, 0.168, -0.006, 0.042 and 0.029.
In the case of NFATC2IP (UniProt Q8NCF5), the log2 fold change in experiment [1] was 0.041; in experiment [2], -0.069; in experiment [3], -0.039; in experiment [4] it was -0.07; in experiment [5] it was 0.041.
With MSI2 (UniProt Q96DH6), the log2 fold change in experiment [1] was 0.053; in experiment [2], -0.046; in experiment [3], -0.021; in experiment [4], -0.052; in experiment [5] it was 0.033.
As for OSBP2 (UniProt Q969R2), the log2 fold change was 0.025 in experiment [1]; 0.055 in experiment [2]; -0.147 in experiment [3]; 0.023 in experiment [4]; -0.102 in experiment [5].
For the target NAA30 (UniProt Q147X3), the log2 fold change in experiment [1] was -0.019; in experiment [2], -0.235 (active); in experiment [3] it was 0.047; in experiment [4], 0.009; in experiment [5], -0.003.
As for PAGE2B (UniProt Q5JRK9), the log2 fold change is 0.057 in experiment [1]; 0.474 (active) in experiment [2]; -0.001 in experiment [3]; 0.02 in experiment [4]; 0.017 in experiment [5].
Consider NUP93 (UniProt Q8N1F7), for which the log2 fold change is -0.011 in experiment [1]; -0.242 (active) in experiment [2]; 0.067 in experiment [3]; 0.015 in experiment [4]; 0.022 in experiment [5].
As for PAPOLG (UniProt Q9BWT3), the log2 fold change in experiment [1] is -0.037; in experiment [2] it was -0.369 (active); in experiment [3] it was 0.209; in experiment [4], 0.066; in experiment [5], -0.013.
For OPA1 isoform 2 (UniProt O60313), the log2 fold change was 0.002 in experiment [1]; 0.014 in experiment [2]; 0.027 in experiment [3]; 0.009 in experiment [4]; -0.004 in experiment [5].
On to NOSTRIN (UniProt Q8IVI9), for which the log2 fold change is -0.083 in experiment [1]; -0.27 (active) in experiment [2]; 0.028 in experiment [3]; 0.019 in experiment [4]; 0.018 in experiment [5].
Taken in the same sequence, the figures for MRPS31 (UniProt Q92665) were 0.058, 0.021, -0.046, -0.001 and 0.
Consider NTMT1 (UniProt Q9BV86), for which the log2 fold change in experiment [1] is 0.008; in experiment [2], -0.366 (active); in experiment [3], 0.026; in experiment [4] it was 0.01; in experiment [5] it was 0.049.
Taken in the same sequence, the figures for ORC2 (UniProt Q13416) were 0, -0.285 (active), 0.007, 0.049 and 0.021.
Taken in the same sequence, the figures for MTA2 (UniProt O94776) were 0.034, -0.352 (active), 0.02, 0.006 and 0.021.
For NPLOC4 (UniProt I3L3I1), the log2 fold change in experiment [4] is 0.253; in experiment [5] it was -0.146.
Regarding NCAPG (UniProt Q9BPX3), the log2 fold change is -0.001 in experiment [1]; -0.283 (active) in experiment [2]; 0.029 in experiment [3]; -0.003 in experiment [4]; -0.002 in experiment [5].
Consider PARD3B (UniProt Q8TEW8), for which the values for the log2 fold change in experiment [2] and in experiment [3] were -0.585 (active) and -0.209, respectively.
For NR2F2 (UniProt P24468), the log2 fold change was -0.389 (active) in experiment [2], 0.176 in experiment [3] and 0.017 in experiment [4].
For the target NLRP2 (UniProt Q9NX02), the log2 fold change in experiment [1] was -0.031; in experiment [2] it was -0.528 (active); in experiment [3] it was 0.062; in experiment [4] it was -0.015; in experiment [5], 0.011.
Consider NUDT5 (UniProt C9JYY9), for which the log2 fold change is -0.041 in experiment [2], 0.129 in experiment [3] and 0.01 in experiment [5].
As for NUB1 isoform 2 (UniProt Q9Y5A7), the log2 fold change in experiment [4] is -0.068.
For NFATC4 isoform 2 (UniProt Q14934), the values for the log2 fold change in experiment [1], in experiment [4] and in experiment [5] were 0.207, 0.076 and 0.019, respectively.
Turning to NR3C1 isoform 3 (UniProt P04150), the log2 fold change is -0.124 in experiment [1], 0.05 in experiment [3], 0.046 in experiment [4] and -0.064 in experiment [5].

Source of the values: the supplement of paper PMC10849652.
